# Data published in PubChem BioAssay (EPA / NIEHS).
# A structure can be active in one record and inactive in another. Activity calls are given as the source filed them. How the source made its calls: active means hit-call score of the fitted dose curve at least 0.9, where 1 is the maximum; inactive means score below 0.9.
# Legend:
# [1] = ATG_M_32_CIS: Attagene CIS-FACTORIAL HepG2 Assay for M32 Transcription Factor (Internal Marker) (AID 2282949); details: HepG2 Attagene cis-factorial M32 reporter, mRNA; actives raise or lower the signal;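 further: background control marker of the multiplexed CIS panel rather than a real target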
# Method in brief: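 Internal background marker read-out: RT-PCR/capillary electrophoresis fluorescence of reporter transcripts from transiently transfected HepG2 cells after 24 h chemical exposure. Activity fitted bidirectionally relative to DMSO negative control.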
# [2] = ATG_M_06_CIS: Attagene CIS-FACTORIAL HepG2 Assay for M06 Transcription Factor (Internal Marker) (AID 2282950); details: HepG2 Attagene CIS-FACTORIAL M06 internal marker reporter; actives raise or lower the signal
# Method in brief: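 Internal background marker within multiplexed cis-reporter HepG2 system. Cells transiently transfected, dosed 24 h; reporter mRNA measured by RT-PCR, HpaI digestion and capillary electrophoresis. Bidirectional fit relative to DMSO.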
# [3] = target: Hypoxia-inducible factor 1-alpha (Homo sapiens) (UniProt Q16665); test: ATG_HIF1a_CIS: Attagene CIS-FACTORIAL HepG2 Assay for human Hypoxia Inducible Factor 1 (HIF1A) (AID 2282951); details: HepG2 Attagene cis-factorial HIF1a reporter transcription; actives raise or lower the signal
# Sequence of Hypoxia-inducible factor 1-alpha (Homo sapiens) (Q16665 whole entry, looked up): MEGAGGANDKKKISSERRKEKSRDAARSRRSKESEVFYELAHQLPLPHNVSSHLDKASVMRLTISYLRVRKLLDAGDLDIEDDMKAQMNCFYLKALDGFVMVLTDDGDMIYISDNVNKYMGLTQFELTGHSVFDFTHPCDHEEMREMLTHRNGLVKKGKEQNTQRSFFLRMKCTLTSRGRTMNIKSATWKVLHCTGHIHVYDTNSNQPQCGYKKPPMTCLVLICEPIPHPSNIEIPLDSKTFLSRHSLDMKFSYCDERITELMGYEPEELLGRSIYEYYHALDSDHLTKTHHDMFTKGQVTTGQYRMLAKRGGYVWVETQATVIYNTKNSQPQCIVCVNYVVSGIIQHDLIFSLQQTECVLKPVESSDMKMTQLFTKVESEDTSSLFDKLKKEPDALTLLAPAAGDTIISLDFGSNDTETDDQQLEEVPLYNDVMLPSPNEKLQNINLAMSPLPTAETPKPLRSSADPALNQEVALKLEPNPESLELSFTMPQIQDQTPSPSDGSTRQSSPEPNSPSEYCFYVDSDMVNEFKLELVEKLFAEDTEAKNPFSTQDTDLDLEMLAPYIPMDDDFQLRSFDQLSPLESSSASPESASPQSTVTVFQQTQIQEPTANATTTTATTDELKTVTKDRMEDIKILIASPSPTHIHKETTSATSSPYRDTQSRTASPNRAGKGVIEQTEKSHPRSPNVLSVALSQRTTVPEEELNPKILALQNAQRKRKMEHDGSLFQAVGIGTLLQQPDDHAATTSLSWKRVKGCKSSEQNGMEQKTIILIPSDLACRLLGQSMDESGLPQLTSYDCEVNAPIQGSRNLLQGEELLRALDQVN
# Method in brief: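 After 24 h chemical exposure of reporter-transfected HepG2 cells, reporter cDNA was PCR-amplified, labelled by 6-FAM primer extension (2 min 95 C, 20 s 68 C, 10 min 72 C), HpaI-cut (2 h, 37 C) and analysed by CE.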
# [4] = target: Hepatocyte nuclear factor 6 (Homo sapiens) (UniProt Q9UBC0); test: ATG_HNF6_CIS: Attagene CIS-FACTORIAL HepG2 Assay for human Hepatocyte Nuclear Factor 6 (HNF6) (AID 2282952); details: HepG2 Attagene cis-factorial HNF6 reporter transcription; actives raise or lower the signal
# Sequence of Hepatocyte nuclear factor 6 (Homo sapiens) (Q9UBC0 whole entry, looked up): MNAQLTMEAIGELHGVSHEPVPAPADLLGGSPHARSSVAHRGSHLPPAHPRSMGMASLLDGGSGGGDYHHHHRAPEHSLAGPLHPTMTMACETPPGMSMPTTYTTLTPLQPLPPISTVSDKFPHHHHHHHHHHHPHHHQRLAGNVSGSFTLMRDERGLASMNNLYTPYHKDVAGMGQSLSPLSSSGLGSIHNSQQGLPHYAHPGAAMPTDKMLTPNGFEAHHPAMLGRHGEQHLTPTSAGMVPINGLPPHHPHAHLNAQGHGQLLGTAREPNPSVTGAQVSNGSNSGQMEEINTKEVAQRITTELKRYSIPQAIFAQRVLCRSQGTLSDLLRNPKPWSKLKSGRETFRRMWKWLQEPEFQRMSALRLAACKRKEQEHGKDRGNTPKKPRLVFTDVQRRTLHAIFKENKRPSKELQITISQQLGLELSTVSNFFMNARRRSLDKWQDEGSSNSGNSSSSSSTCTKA
# Method in brief: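 HepG2 cells transiently transfected with cis-element-driven multiple reporter transcription units, dosed 24 h; reporter mRNA quantified by RT-PCR, FAM primer extension, HpaI digestion and capillary electrophoresis; bidirectional fit versus DMSO baseline.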
# [5] = target: Heat shock factor protein 1 (Homo sapiens) (UniProt Q00613); test: ATG_HSE_CIS: Attagene CIS-FACTORIAL HepG2 Assay for human Heat Shock Transcription Factor 1 (HSE) (AID 2282953); details: HepG2 HSE cis-reporter, Attagene RNA transcription; actives raise or lower the signal
# Sequence of Heat shock factor protein 1 (Homo sapiens) (Q00613 whole entry, looked up): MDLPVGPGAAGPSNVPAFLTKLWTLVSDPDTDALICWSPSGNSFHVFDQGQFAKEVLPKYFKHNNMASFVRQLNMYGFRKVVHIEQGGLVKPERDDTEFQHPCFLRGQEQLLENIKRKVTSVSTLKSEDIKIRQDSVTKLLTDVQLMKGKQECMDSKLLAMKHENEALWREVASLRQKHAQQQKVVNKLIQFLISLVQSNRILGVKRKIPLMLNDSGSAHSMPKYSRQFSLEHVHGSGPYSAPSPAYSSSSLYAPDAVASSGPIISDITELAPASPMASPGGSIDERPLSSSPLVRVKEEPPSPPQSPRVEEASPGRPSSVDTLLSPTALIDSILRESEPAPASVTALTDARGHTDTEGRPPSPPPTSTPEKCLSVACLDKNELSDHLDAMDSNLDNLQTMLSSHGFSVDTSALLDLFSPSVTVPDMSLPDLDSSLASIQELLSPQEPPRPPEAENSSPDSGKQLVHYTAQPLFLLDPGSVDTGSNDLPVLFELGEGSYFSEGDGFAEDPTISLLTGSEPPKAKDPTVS
# Method in brief: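 HepG2 cells transfected with cis-promoter reporter units sensing endogenous transcription factor activity; reporter mRNA quantified 24 h post-dose by RT-PCR and capillary electrophoresis of 6-FAM-labelled products. Bidirectional fitting against DMSO.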
# [6] = ATG_MRE_CIS: Attagene CIS-FACTORIAL HepG2 Assay for human Metal Responsive Element (MRE) (AID 2282954); details: HepG2 MRE cis-reporter transcription, Attagene multiplex; actives raise or lower the signal
# Method in brief: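 HepG2 cells transiently transfected with multiple cis-element reporter units measure endogenous MTF1-driven transcription. After 24 h compound exposure, reporter mRNA is quantified by RT-PCR with 6-FAM labelling, HpaI digestion and capillary electrophoresis; bidirectional fits versus DMSO.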
# [7] = ATG_PBREM_CIS: Attagene CIS-FACTORIAL HepG2 Assay for human Phenobarbital-responsive Enhancer Module (PBREM) (AID 2282955); details: HepG2 PBREM cis-reporter, Attagene multiplexed transcription; actives raise or lower the signal
# Method in brief: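 Measures endogenous factor action on a phenobarbital-responsive enhancer module. HepG2 transiently carrying cis reporters, 24 h treatment, mRNA read-out by RT-PCR plus capillary electrophoresis.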
# [8] = ATG_PPRE_CIS: Attagene CIS-FACTORIAL HepG2 Assay for human Peroxisome Proliferator-activated Response Element (PPRE) (AID 2282958); details: HepG2 PPRE cis-element reporter, Attagene transcription factor profiling; actives raise or lower the signal
# Method in brief: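 PPRE activity in HepG2: transient cis-reporter transfection, 24 h compound incubation, reporter mRNA by RT-PCR and CE fluorescence; gain/loss fitted against DMSO.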
# [9] = ATG_Sox_CIS: Attagene CIS-FACTORIAL HepG2 Assay for human SRY-box transcription factor (SOX) (AID 2282960); details: HepG2 Attagene cis-factorial SOX reporter, mRNA; actives raise or lower the signal
# Method in brief: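 HepG2, cis reporter units, 24 h exposure. Reporter mRNA: RT-PCR → FAM labelling → HpaI → CE fluorescence. Bidirectional fit vs DMSO.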
# [10] = target: Transcription factor Sp1 (Homo sapiens) (UniProt P08047); test: ATG_Sp1_CIS: Attagene CIS-FACTORIAL HepG2 Assay for human Specificity Protein 1 (Sp1) (AID 2282961); details: HepG2 Sp1 cis-reporter transcription, actives raise or lower the signal
# Sequence of Transcription factor Sp1 (Homo sapiens) (P08047 whole entry, looked up, the tested form may be a part): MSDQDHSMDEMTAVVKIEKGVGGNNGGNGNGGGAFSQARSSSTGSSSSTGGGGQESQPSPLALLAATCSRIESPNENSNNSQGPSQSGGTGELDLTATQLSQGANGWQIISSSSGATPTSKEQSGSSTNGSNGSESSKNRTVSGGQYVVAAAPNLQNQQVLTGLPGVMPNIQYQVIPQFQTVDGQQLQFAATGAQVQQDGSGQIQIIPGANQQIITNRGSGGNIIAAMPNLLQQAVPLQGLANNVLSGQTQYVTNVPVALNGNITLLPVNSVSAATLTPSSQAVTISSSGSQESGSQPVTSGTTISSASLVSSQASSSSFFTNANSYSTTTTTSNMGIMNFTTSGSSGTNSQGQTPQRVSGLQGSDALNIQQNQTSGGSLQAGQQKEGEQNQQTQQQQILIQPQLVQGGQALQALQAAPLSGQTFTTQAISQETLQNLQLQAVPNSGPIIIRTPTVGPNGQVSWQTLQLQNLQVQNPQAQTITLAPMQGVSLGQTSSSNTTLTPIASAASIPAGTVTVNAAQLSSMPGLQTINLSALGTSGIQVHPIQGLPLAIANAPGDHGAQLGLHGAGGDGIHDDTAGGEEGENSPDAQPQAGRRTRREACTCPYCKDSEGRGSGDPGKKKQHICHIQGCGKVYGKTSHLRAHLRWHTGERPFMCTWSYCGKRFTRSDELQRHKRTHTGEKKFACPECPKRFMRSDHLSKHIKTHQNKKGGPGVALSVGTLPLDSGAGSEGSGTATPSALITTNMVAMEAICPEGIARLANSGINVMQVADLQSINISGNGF
# Method in brief: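 Liver-derived HepG2 cells, cis-element reporter library, 24 h treatment; RNA isolated, cDNA amplified with reporter-specific primers, FAM-labeled fragments sized on capillary analyzer. DMSO baseline, bidirectional curve fit.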
# [11] = ATG_SREBP_CIS: Attagene CIS-FACTORIAL HepG2 Assay for human Sterol Regulatory Element Binding (SREBP) (AID 2282962); details: HepG2 Attagene cis-factorial SREBP reporter, mRNA; actives raise or lower the signal
# Method in brief: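 HepG2 cells transiently transfected with multiplexed cis-element reporter units report endogenous transcription factor activity. After 24 h of chemical exposure, reporter mRNA was quantified by RT-PCR, 6-FAM labelling, HpaI digestion and capillary electrophoresis; bidirectional fits used DMSO as baseline.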
# [12] = target: Signal transducer and activator of transcription 3 (Homo sapiens) (UniProt P40763); test: ATG_STAT3_CIS: Attagene CIS-FACTORIAL HepG2 Assay for human Signal Transducer and Activator of Transcription 3 (STAT3) (AID 2282963); details: HepG2, Attagene cis-factorial STAT3 reporter transcription; actives raise or lower the signal
# Sequence of Signal transducer and activator of transcription 3 (Homo sapiens) (P40763 whole entry, looked up): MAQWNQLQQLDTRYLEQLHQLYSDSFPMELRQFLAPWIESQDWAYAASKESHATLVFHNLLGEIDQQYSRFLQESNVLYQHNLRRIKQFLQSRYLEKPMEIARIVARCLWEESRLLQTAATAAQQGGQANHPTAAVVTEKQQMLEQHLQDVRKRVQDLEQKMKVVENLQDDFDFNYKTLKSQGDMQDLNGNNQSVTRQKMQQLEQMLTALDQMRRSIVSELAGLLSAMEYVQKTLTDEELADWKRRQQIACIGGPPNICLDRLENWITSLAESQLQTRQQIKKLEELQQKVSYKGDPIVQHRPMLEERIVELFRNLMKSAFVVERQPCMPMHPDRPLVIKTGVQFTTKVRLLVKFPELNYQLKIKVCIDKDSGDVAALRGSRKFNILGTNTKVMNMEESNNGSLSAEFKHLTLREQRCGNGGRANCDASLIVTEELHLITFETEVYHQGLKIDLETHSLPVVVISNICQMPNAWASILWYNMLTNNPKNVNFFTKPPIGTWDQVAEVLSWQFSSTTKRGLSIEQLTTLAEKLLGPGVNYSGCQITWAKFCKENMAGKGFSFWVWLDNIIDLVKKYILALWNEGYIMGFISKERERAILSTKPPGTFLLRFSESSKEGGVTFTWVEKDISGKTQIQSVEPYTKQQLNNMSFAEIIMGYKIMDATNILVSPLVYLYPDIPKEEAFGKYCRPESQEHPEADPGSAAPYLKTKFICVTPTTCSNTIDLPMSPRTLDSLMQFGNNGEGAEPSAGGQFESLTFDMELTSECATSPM
# Method in brief: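 HepG2 cells transiently transfected with cis-element-driven multiple reporter transcription units; after 24 h chemical exposure, reporter mRNA measured by RT-PCR, 6-FAM primer-extension labelling, HpaI digestion and capillary electrophoresis. Bidirectional fitting versus DMSO baseline.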
# [13] = ATG_TA_CIS: Attagene CIS-FACTORIAL HepG2 Assay for human TA Basal Promoter (AID 2282964); details: HepG2 Attagene CIS-factorial TA basal promoter reporter; actives raise or lower the signal
# Method in brief: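 HepG2 cells transiently transfected with multiple reporter units under cis promoter elements, reporting endogenous transcription factor activity; this endpoint tracks the TA basal promoter as background control. Reporter mRNA after 24 h dosing measured by RT-PCR/capillary electrophoresis; bidirectional fits versus DMSO.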
# [14] = ATG_TCF_b_cat_CIS: Attagene CIS-FACTORIAL HepG2 Assay for human T-Cell-Factor with beta-catenin (TCF/b-cat) (AID 2282965); details: HepG2 TCF/beta-catenin cis-reporter transcription, actives raise or lower the signal
# Method in brief: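 HepG2 cells transiently transfected with multiple cis-promoter-regulated reporter transcription units, so endogenous transcription factor activity is measured. Reporter mRNA read 24 hours after dosing by RT-PCR, fluorescent labelling and capillary electrophoresis; bidirectional fitting against DMSO.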
# [15] = ATG_TAL_CIS: Attagene CIS-FACTORIAL HepG2 Assay for human TAL Basal Promoter (AID 2282966); details: HepG2 Attagene cis-factorial TAL promoter reporter; actives raise or lower the signal;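 further: background control endpoint measuring basal TAL promoter reporter mRNA not a specific factor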
# Method in brief: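 HepG2 cells were transiently transfected with promoter-driven multiplexed reporter units and dosed for 24 h. Reporter mRNA was measured by RT-PCR with capillary electrophoresis fluorescence; bidirectional fits used DMSO as baseline, serving as a background control.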
# [16] = ATG_VDRE_CIS: Attagene CIS-FACTORIAL HepG2 Assay for human Vitamin D Receptor Element (VDRE) (AID 2282968); details: HepG2 VDRE cis-reporter transcription, actives raise or lower the signal
# Method in brief: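 HepG2 cells transiently transfected with cis-element reporter units, dosed 24 h; reporter mRNA measured by RT-PCR, 6-FAM labeling, HpaI digestion and capillary electrophoresis. Activity fitted bidirectionally against DMSO baseline.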
# [17] = target: Paired box protein Pax-6 (Homo sapiens) (UniProt P26367); test: ATG_Pax6_CIS: Attagene CIS-FACTORIAL HepG2 Assay for human Paired Box 6 (PAX6) (AID 2282956); details: HepG2 CIS-FACTORIAL PAX6 reporter transcription, RNA readout; actives raise or lower the signal
# Sequence of Paired box protein Pax-6 (Homo sapiens) (P26367 whole entry, looked up): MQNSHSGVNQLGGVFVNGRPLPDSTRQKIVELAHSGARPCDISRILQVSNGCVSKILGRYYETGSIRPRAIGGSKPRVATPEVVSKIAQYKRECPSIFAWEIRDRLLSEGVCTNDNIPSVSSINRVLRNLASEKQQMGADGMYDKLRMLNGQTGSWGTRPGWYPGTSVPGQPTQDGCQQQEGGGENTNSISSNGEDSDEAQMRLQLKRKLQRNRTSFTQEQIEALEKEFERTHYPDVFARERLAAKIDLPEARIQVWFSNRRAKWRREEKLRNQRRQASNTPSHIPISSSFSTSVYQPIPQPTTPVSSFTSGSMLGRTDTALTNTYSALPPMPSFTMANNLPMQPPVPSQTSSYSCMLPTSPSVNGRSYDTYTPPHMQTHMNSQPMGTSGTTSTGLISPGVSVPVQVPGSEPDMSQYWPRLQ
# Method in brief: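 HepG2 cells transiently transfected with multiplexed cis-promoter reporter units (endogenous TF activity) were dosed for 24 h. Reporter mRNA was quantified by RT-PCR, 6-FAM labeling, HpaI digestion and capillary electrophoresis; bidirectional fitting versus DMSO baseline.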
# [18] = ATG_PXRE_CIS: Attagene CIS-FACTORIAL HepG2 Assay for human Pregnane X Receptor Element (PXRE) (AID 2282957); details: HepG2 Attagene CIS-FACTORIAL PXRE reporter, mRNA; actives raise or lower the signal
# Method in brief: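 HepG2 cells transiently transfected with cis-regulated multiple reporter transcription units; endogenous factor activity measured as reporter mRNA 24 h after dosing. RT-PCR, fluorescent primer extension, HpaI digestion, capillary electrophoresis; bidirectional fit versus DMSO baseline.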
# [19] = ATG_RORE_CIS: Attagene CIS-FACTORIAL HepG2 Assay for human RAR-related Orphan Receptor Element (RORE) (AID 2282959); details: HepG2 Attagene cis-factorial RORE reporter, mRNA; actives raise or lower the signal
# Method in brief: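 A 24-hour exposure of transfected HepG2 hepatoma cells precedes RNA isolation and reporter RT-PCR. Labeled products are digested with HpaI and resolved by capillary electrophoresis, with gain or loss of signal scored relative to DMSO.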
# [20] = ATG_TGFb_CIS: Attagene CIS-FACTORIAL HepG2 Assay for human Transforming Growth Factor (TGF) (AID 2282967); details: HepG2 Attagene CIS TGFb reporter, mRNA transcription; actives raise or lower the signal
# Method in brief: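 HepG2 cells transiently transfected with cis-promoter-driven multiple reporter units measure endogenous TF activity; reporter mRNA quantified at 24 h by RT-PCR, FAM labeling, HpaI digestion and capillary electrophoresis. Bidirectional fit vs DMSO.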
smiles,measurement,setting,value
C=COC(=O)C(C)(C)CCCCCC,outcome,[1],inactive
same,outcome,[2],inactive
same,AC50,[3],130 µM (active)
same,outcome,[4],inactive
same,outcome,[5],inactive
same,outcome,[6],inactive
same,outcome,[7],inactive
same,outcome,[8],inactive
same,outcome,[9],inactive
same,outcome,[10],inactive
same,outcome,[11],inactive
same,outcome,[12],inactive
same,outcome,[13],inactive
same,outcome,[14],inactive
same,outcome,[15],inactive
same,outcome,[16],inactive
CCCCC=O,outcome,[1],inactive
same,outcome,[2],inactive
same,outcome,[3],inactive
same,outcome,[4],inactive
same,outcome,[5],inactive
same,outcome,[6],inactive
same,outcome,[17],inactive
same,AC50,[18],27.2 µM (active)
same,outcome,[19],inactive
same,outcome,[10],inactive
same,outcome,[11],inactive
same,outcome,[12],inactive
same,outcome,[13],inactive
same,outcome,[14],inactive
same,outcome,[20],inactive
same,outcome,[16],inactive
O=C(c1cc(O)c(O)c(O)c1)c1ccc(O)c(O)c1O,outcome,[1],inactive
same,outcome,[2],inactive
same,AC50,[3],53.5 µM (active)
same,outcome,[4],inactive
same,outcome,[5],inactive
same,outcome,[6],inactive
same,outcome,[7],inactive
same,outcome,[8],inactive
same,outcome,[19],inactive
same,outcome,[9],inactive
same,outcome,[10],inactive
same,outcome,[11],inactive
same,outcome,[12],inactive
same,outcome,[13],inactive
same,outcome,[14],inactive
same,outcome,[15],inactive
same,outcome,[20],inactive
same,outcome,[16],inactive
Nc1cc(Cl)c(-c2cc(Cl)c(N)cc2Cl)cc1Cl,outcome,[1],inactive
same,outcome,[2],inactive
same,outcome,[3],inactive
same,outcome,[4],inactive
same,AC50,[5],18.1 µM (active)
same,AC50,[6],13.2 µM (active)
same,outcome,[7],inactive
same,outcome,[8],inactive
same,AC50,[10],15.9 µM (active)
same,AC50,[11],6.9 µM (active)
same,outcome,[12],inactive
same,outcome,[13],inactive
same,outcome,[14],inactive
same,outcome,[15],inactive
same,outcome,[20],inactive
same,AC50,[16],2.96 µM (active)
O=S(=O)(O)c1ccccc1,outcome,[1],inactive
same,outcome,[2],inactive
same,outcome,[3],inactive
same,outcome,[4],inactive
same,outcome,[5],inactive
same,outcome,[6],inactive
same,outcome,[17],inactive
same,AC50,[18],55.5 µM (active)
same,outcome,[18],inactive
same,AC50,[8],57.9 µM (active)
same,outcome,[8],inactive
same,outcome,[19],inactive
same,outcome,[9],inactive
same,outcome,[10],inactive
same,outcome,[11],inactive
same,outcome,[12],inactive
same,outcome,[13],inactive
same,outcome,[14],inactive
same,outcome,[20],inactive
same,outcome,[16],inactive
FC(OC(F)(F)C(F)(F)C(F)(F)F)C(F)(F)F (stereo not drawn),outcome,[1],inactive
same,outcome,[2],inactive
same,outcome,[3],inactive
same,outcome,[4],inactive
same,outcome,[5],inactive
same,outcome,[6],inactive
same,outcome,[7],inactive
same,outcome,[18],inactive
same,outcome,[9],inactive
same,outcome,[10],inactive
same,outcome,[11],inactive
same,outcome,[12],inactive
same,outcome,[13],inactive
same,outcome,[14],inactive
same,outcome,[15],inactive
same,outcome,[20],inactive
same,outcome,[16],inactive
